In PubChem BioAssay AID686978 (National Center for Advancing Translational Sciences (NCATS), 2013):
Hit rate of the full screen: of about 420,000 compounds, about 64,000 (15%) were called active. Another 27% or so got no clear call; they are omitted. The call rests on the fitted dose curve; in most records, active means well fitted inhibition curve with a large enough effect; inconclusive means small, poorly fitted or top-dose-only effect; inactive means flat fitted curve, though single readings scatter. Only a sample is shown. A call without a number means that no potency is given here.

Test: qHTS for Inhibitors of human tyrosyl-DNA phosphodiesterase 1 (TDP1): qHTS in cells in absence of CPT; further: nearly all actives have a fitted effect of over 55% in size
Settings: DT40 Tdp1-/- hTDP1 cells, no CPT, ATP luminescence, 48 h; activity change, negative = growth inhibition: at 46.2 µM (top of the series)
Outline: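 Growth kinetics read by CellTiter-Glo luminescence after ≥48 hr at 37 °C. Cells: DT40 Tdp1-/- stably carrying human TDP1, 400 per well, compound exposure in the absence of CPT (DMSO vehicle).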
Potency means the concentration at half of the fitted maximal effect.

SMILES | Potency
O=C(COC(=O)COc1ccccc1F)Nc1cccc(S(=O)(=O)N2CCCCC2)c1 | inactive
CC(C)CN(C(=O)CN1CCN(S(=O)(=O)c2ccccc2)CC1)c1c(N)n(CC(C)C)c(=O)[nH]c1=O | inactive
Cc1ccc(C(=O)CSc2nc3ccccc3c(=O)n2N)o1 | inactive
c1cncc(-c2nnc3n2C2(CCCCC2)Cc2ccccc2-3)c1 | inactive
O=C(COC(=O)c1ccc(O)cc1O)NNC(=O)c1cccs1 | inactive
CCc1nnc(NS(=O)(=O)c2ccc(NC(=O)c3cccc(OC(F)(F)C(F)F)c3)cc2)s1 | inactive
CCOC(=O)N1CCN(C(=O)c2ccc3nc4cc(Cl)ccc4c(=O)n3c2)CC1 | inactive
CCOc1cc(C2C(C(=O)Nc3ccc(OC)cc3)=C(C)Nc3nc(SC)nn32)ccc1O (stereo unspecified) | inactive
CCCCN(C(=O)COc1ccc(NC(C)=O)cc1)C1CCS(=O)(=O)C1 (stereo unspecified) | inactive
COC(=O)c1ccc2nc(-c3ccc(OC)c(OC)c3)c(Cc3ccccc3)n2c1 | 20.6 µM (active)
CC(=O)Nc1ccc(N2C(=O)CCC2=O)cc1C | inactive
Cc1cc(Nc2ccccc2)nc(N)n1 | inactive
Cc1ccccc1NC(=O)Cn1c(=O)n(Cc2ccco2)c(=O)c2ccc(C(=O)NC3CCCC3)cc21 | inactive
Cn1ccs/c1=N\S(=O)(=O)c1ccc(C(C)(C)C)cc1 | inactive
COc1ccc(Br)cc1/C=N/Nc1ccc(Cl)c(C(=O)O)c1 | inactive
CCc1c(C)nc(SCC(=O)NC2CCCC2)[nH]c1=O | inactive
CCOC(=O)C1CCN(C(=O)Cn2cc(C#N)c3ccccc32)CC1 | inactive
CCN(C(=O)CSc1nnc(-c2ccncc2)o1)c1ccccc1 | inactive
COCC1CCN(C(=O)CCc2nnc(C3(c4ccc(Cl)cc4)CCC3)o2)C1 (stereo unspecified) | inactive
COc1ccc(CNC(=O)CN(Cc2ccccc2Cl)C(=O)c2csnn2)cc1 | inactive
CC1CCN(CCC(=O)Nc2ccccc2)CC1 | inactive
O=C(O)C1C2C=CC(C2)C1C(=O)NCc1ccccc1 (stereo unspecified) | inactive
CC1C(O)CC2C(C(=O)O)=CO[C@@H](O[C@H]3OC(CO)C(O)C(O)C3O)C21 (stereo partly specified) | inactive
N#Cc1cccc(CN2CCC(=O)N(CCO)CC2)c1 | inactive
CCOc1cccc(NC(=O)c2ccc(F)c(S(=O)(=O)N(CC)c3cccc(C)c3)c2)c1 | 25.9 µM (active)
O=C(Cn1c(-c2ccccn2)nc2ccccc21)NCCN1CCOCC1 | inactive

SMILES | Potency
O=C(COC(=O)c1cc(-c2cccs2)nn1-c1ccccc1)Nc1cc([N+](=O)[O-])ccc1Cl | inactive
Cc1cc2c(cc1C)NC(c1ccccn1)C1=C(CC(C)(C)CC1=O)N2 (stereo unspecified) | inactive
CCc1nnc(NC(=O)/C=C/c2ccc(C)o2)s1 | inactive
CCOC(=O)c1ccc(NC(=S)Nc2cc(C)cc(C)n2)cc1 | inactive
CCN1CCN(C(=O)C2CCCN(S(=O)(=O)c3ccc(OC)c(OC)c3)C2)CC1 (stereo unspecified) | inactive
Cc1ccc(SCc2c(C(=O)N/N=C/C3CC=CCC3)nnn2-c2nonc2N)cc1 (stereo unspecified) | inactive
O=C(CCCOc1ccc(Cl)cc1Cl)NNC(=O)C1CCC1 | inactive
CCCc1cc(=O)oc2c(C)c(OCC(=O)NCc3ccccn3)ccc12 | inactive
Cc1ccc(Oc2cnn(-c3ccccc3)c(=O)c2Br)cc1 | inactive
CCCCc1nnc(NC(=O)CSc2nc(N)cc(=O)[nH]2)s1 | inactive
COc1ccc(Cn2c(=O)cc(C)[nH]c2=S)cc1 | inactive
COc1ccc(/C=C2/C(=O)OCc3cc(OC)c(OC)cc32)c(OC)c1 | 29.1 µM (active)
c1ccc(Cc2c(-c3ccco3)nc3c4ccccc4ccn23)cc1 | 20.6 µM (active)
CSc1ccc(CNCCN2CCOCC2)cc1 | inactive
Cc1cc(C)n(CC(O)CN(c2ccccc2)S(=O)(=O)c2ccc3ccccc3c2)n1 (stereo unspecified) | 23.1 µM (active)
COc1ccc(Cl)cc1C(=O)NNC(=S)NC(=O)/C=C/c1ccco1 | 23.1 µM (active)
Cn1c(SCC(=O)N2CCCC2)nnc1-c1cccs1 | inactive
OCCN1CCN(CCO)C1=S | inactive
Cc1ccc(C)c(NC(=O)CSc2nc3c(oc4ccccc43)c(=O)n2-c2ccccc2)c1 | 10.3 µM (active)
Cn1cccc1C(=O)Nc1nccs1 | inactive
COc1ccc(-n2c(C)nc3c(cnn3-c3ccccc3)c2=O)cc1 | 16.4 µM (active)
NC(=O)CSc1nnc(NC(=O)c2ccc(Br)o2)s1 | inactive
CC1(C)OC(=O)C2=C(CC(c3ccccc3)OC2CCc2ccccc2)O1 (stereo unspecified) | 23.1 µM (active)
Cn1cccc1/C=N/NC(=O)c1ccc(OC(F)(F)C(F)F)cc1 | inactive
O=C(NC1CC1)C1CCCN(C(=O)NC2CCCCC2)C1 (stereo unspecified) | inactive
